# Assays:
# Assay in all cases: yeast three-hybrid, YBZ-1, SC-Leu-His + 0.5 mM 3-AT, 4 days
# Settings in all cases: tags: N-Gal4 AD-HA kept; label: inside an RPR1-promoter hybrid RNA with tandem MS2 sites; ssRNA
# [1] = molecular target: PUM1 PUF domain R4-EYL (Homo sapiens, UniProt Q14671 828-1176, N971E;H972Y;Q975L)
# Summary of the method: (§1)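 The interaction score is the logarithmic change in variant frequency from input to selection. It uses log2, with a pseudocount of 1 for absent variants, and frequencies came from PCR-amplified, Illumina-sequenced repeat regions. The libraries were Pumilio-1 PUF domains randomized at the three base-contacting residues per repeat, co-expressed with matching RNA elements in strain YBZ-1 (LexA–MS2 coat fusion, HIS3 reporter). Plating lasted four days on SC-Leu (input) or SC-Leu-His + 0.5 mM 3-AT (selection).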
# [2] = molecular target: PUM1 PUF domain R4-SRT (Homo sapiens, UniProt Q14671 828-1176, N971S;H972R;Q975T)
# Summary of the method: as §1
# [3] = molecular target: PUM1 PUF domain R3-IYV (Homo sapiens, UniProt Q14671 828-1176, C935I;R936Y;Q939V)
# Summary of the method: as §1
# [4] = molecular target: PUM1 PUF domain R8-RHR (Homo sapiens, UniProt Q14671 828-1176, N1122R;Y1123H;Q1126R)
# Summary of the method: as §1
# [5] = molecular target: PUM1 PUF domain R8-RMR (Homo sapiens, UniProt Q14671 828-1176, N1122R;Y1123M;Q1126R)
# Summary of the method: as §1
# [6] = molecular target: PUM1 PUF domain R5-DHN (Homo sapiens, UniProt Q14671 828-1176, C1007D;R1008H;Q1011N)
# Summary of the method: as §1
# [7] = molecular target: PUM1 PUF domain R8-RHA (Homo sapiens, UniProt Q14671 828-1176, N1122R;Y1123H;Q1126A)
# Summary of the method: as §1
# [8] = molecular target: PUM1 PUF domain R7-VRR (Homo sapiens, UniProt Q14671 828-1176, S1079V;N1080R;E1083R)
# Summary of the method: as §1
# [9] = molecular target: PUM1 PUF domain R5-RFE (Homo sapiens, UniProt Q14671 828-1176, C1007R;R1008F;Q1011E)
# Summary of the method: as §1
# [10] = molecular target: PUM1 PUF domain R5-KRI (Homo sapiens, UniProt Q14671 828-1176, C1007K;Q1011I)
# Summary of the method: as §1
# [11] = molecular target: PUM1 PUF domain R5-RVM (Homo sapiens, UniProt Q14671 828-1176, C1007R;R1008V;Q1011M)
# Summary of the method: as §1
# [12] = molecular target: T1, PUM1 PUF domain R6-IWQ (Homo sapiens, UniProt Q14671 828-1176, N1043I;Y1044W)
# T1 sequence: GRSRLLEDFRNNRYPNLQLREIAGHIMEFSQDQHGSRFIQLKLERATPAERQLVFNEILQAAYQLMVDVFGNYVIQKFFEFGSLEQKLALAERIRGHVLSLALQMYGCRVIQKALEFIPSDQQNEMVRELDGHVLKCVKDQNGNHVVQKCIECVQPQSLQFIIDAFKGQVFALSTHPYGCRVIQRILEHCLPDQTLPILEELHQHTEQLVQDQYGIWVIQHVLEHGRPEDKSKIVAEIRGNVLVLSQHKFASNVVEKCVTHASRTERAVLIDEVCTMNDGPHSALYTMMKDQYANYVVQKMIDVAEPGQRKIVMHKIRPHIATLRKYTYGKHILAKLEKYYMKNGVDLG
# Summary of the method: as §1
# [13] = molecular target: PUM1 PUF domain R2-RKS (Homo sapiens, UniProt Q14671 828-1176, N899R;Y900K;Q903S)
# Summary of the method: as §1
# [14] = molecular target: PUM1 PUF domain R2-CWP (Homo sapiens, UniProt Q14671 828-1176, N899C;Y900W;Q903P)
# Summary of the method: as §1
# [15] = molecular target: PUM1 PUF domain R1-QTK (Homo sapiens, UniProt Q14671 828-1176, S863Q;R864T;Q867K)
# Summary of the method: as §1
# [16] = molecular target: PUM1 PUF domain R1-RFQ (Homo sapiens, UniProt Q14671 828-1176, S863R;R864F)
# Summary of the method: as §1
# [17] = molecular target: PUM1 PUF domain R3-WYR (Homo sapiens, UniProt Q14671 828-1176, C935W;R936Y;Q939R)
# Summary of the method: as §1
# [18] = molecular target: PUM1 PUF domain R3-RPW (Homo sapiens, UniProt Q14671 828-1176, C935R;R936P;Q939W)
# Summary of the method: as §1
# [19] = molecular target: PUM1 PUF domain R3-LRV (Homo sapiens, UniProt Q14671 828-1176, C935L;Q939V)
# Summary of the method: as §1
# [20] = molecular target: PUM1 PUF domain R3-NPG (Homo sapiens, UniProt Q14671 828-1176, C935N;R936P;Q939G)
# Summary of the method: as §1
# Chain of PUM1 PUF domain R4-EYL (Q14671 828-1176 N971E/H972Y/Q975L): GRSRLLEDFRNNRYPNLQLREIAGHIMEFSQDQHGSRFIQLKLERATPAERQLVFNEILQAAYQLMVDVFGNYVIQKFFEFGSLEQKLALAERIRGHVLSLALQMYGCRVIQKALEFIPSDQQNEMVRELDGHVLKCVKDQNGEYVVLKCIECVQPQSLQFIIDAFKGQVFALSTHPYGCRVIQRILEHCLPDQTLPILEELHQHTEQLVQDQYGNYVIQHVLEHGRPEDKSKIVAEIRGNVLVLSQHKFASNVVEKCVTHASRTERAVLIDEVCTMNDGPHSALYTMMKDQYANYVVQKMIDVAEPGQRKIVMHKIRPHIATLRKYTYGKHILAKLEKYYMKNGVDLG
# Chain of PUM1 PUF domain R2-RKS (Q14671 828-1176 N899R/Y900K/Q903S): as the sequence (Q14671 828-1176 N971E/H972Y/Q975L) above, with N72R, Y73K, Q76S, E144N, Y145H, L148Q counted along it
# Chain of PUM1 PUF domain R4-SRT (Q14671 828-1176 N971S/H972R/Q975T): as the sequence (Q14671 828-1176 N971E/H972Y/Q975L) above, with E144S, Y145R, L148T counted along it
# Chain of PUM1 PUF domain R1-RFQ (Q14671 828-1176 S863R/R864F): as the sequence (Q14671 828-1176 N971E/H972Y/Q975L) above, with S36R, R37F, E144N, Y145H, L148Q counted along it
# Chain of PUM1 PUF domain R1-QTK (Q14671 828-1176 S863Q/R864T/Q867K): as the sequence (Q14671 828-1176 N971E/H972Y/Q975L) above, with S36Q, R37T, Q40K, E144N, Y145H, L148Q counted along it
# Chain of PUM1 PUF domain R2-CWP (Q14671 828-1176 N899C/Y900W/Q903P): as the sequence (Q14671 828-1176 N971E/H972Y/Q975L) above, with N72C, Y73W, Q76P, E144N, Y145H, L148Q counted along it
sequence,measurement,setting,value
GGCUAGAACUAGUGGAUCCCCCGGCGCCCGGCGGCUCGAGCCCGGGUAAGUGUAUAUAGUCUGCAUGCCGCCGGGCGCCAUGCCUGCAGGUCGACUCUAGAAAACAUG,binding signal,[1],3.34 log2 enrichment (interaction score)
same,binding signal,[2],2.14 log2 enrichment (interaction score)
GGCUAGAACUAGUGGAUCCCCCGGCGCCCGGCGGCUCGAGCCCGGGUAAGUGUAAAUAGUCUGCAUGCCGCCGGGCGCCAUGCCUGCAGGUCGACUCUAGAAAACAUG,binding signal,[1],4.64 log2 enrichment (interaction score)
same,binding signal,[3],2.65 log2 enrichment (interaction score)
same,binding signal,[4],5.61 log2 enrichment (interaction score)
same,binding signal,[5],1.55 log2 enrichment (interaction score)
same,binding signal,[6],3.41 log2 enrichment (interaction score)
same,binding signal,[7],3.38 log2 enrichment (interaction score)
same,binding signal,[2],3.46 log2 enrichment (interaction score)
GGCUAGAACUAGUGGAUCCCCCGGCGCCCGGCGGCUCGAGCCCGGGUAAGUUUAAAUAGUCUGCAUGCCGCCGGGCGCCAUGCCUGCAGGUCGACUCUAGAAAACAUG,binding signal,[8],2.18 log2 enrichment (interaction score)
GGCUAGAACUAGUGGAUCCCCCGGCGCCCGGCGGCUCGAGCCCGGGUAAGUGUUAAUAGUCUGCAUGCCGCCGGGCGCCAUGCCUGCAGGUCGACUCUAGAAAACAUG,binding signal,[6],2.22 log2 enrichment (interaction score)
GGCUAGAACUAGUGGAUCCCCCGGCGCCCGGCGGCUCGAGCCCGGGUAAGUGUCAAUAGUCUGCAUGCCGCCGGGCGCCAUGCCUGCAGGUCGACUCUAGAAAACAUG,binding signal,[9],4.53 log2 enrichment (interaction score)
same,binding signal,[10],4.51 log2 enrichment (interaction score)
same,binding signal,[11],2.54 log2 enrichment (interaction score)
GGCUAGAACUAGUGGAUCCCCCGGCGCCCGGCGGCUCGAGCCCGGGUAAGUGAAAAUAGUCUGCAUGCCGCCGGGCGCCAUGCCUGCAGGUCGACUCUAGAAAACAUG,binding signal,[12],4.87 log2 enrichment (interaction score)
GGCUAGAACUAGUGGAUCCCCCGGCGCCCGGCGGCUCGAGCCCGGGUAAGCGUAAAUAGUCUGCAUGCCGCCGGGCGCCAUGCCUGCAGGUCGACUCUAGAAAACAUG,binding signal,[4],6.54 log2 enrichment (interaction score)
same,binding signal,[5],3.05 log2 enrichment (interaction score)
same,binding signal,[7],4.75 log2 enrichment (interaction score)
GGCUAGAACUAGUGGAUCCCCCGGCGCCCGGCGGCUCGAGCCCGGGUAAGUGUAAAGAGUCUGCAUGCCGCCGGGCGCCAUGCCUGCAGGUCGACUCUAGAAAACAUG,binding signal,[13],4.33 log2 enrichment (interaction score)
GGCUAGAACUAGUGGAUCCCCCGGCGCCCGGCGGCUCGAGCCCGGGUAAGUGUACAUAGUCUGCAUGCCGCCGGGCGCCAUGCCUGCAGGUCGACUCUAGAAAACAUG,binding signal,[1],1.81 log2 enrichment (interaction score)
GGCUAGAACUAGUGGAUCCCCCGGCGCCCGGCGGCUCGAGCCCGGGUAAGUGUAAAAAGUCUGCAUGCCGCCGGGCGCCAUGCCUGCAGGUCGACUCUAGAAAACAUG,binding signal,[14],6.72 log2 enrichment (interaction score)
GGCUAGAACUAGUGGAUCCCCCGGCGCCCGGCGGCUCGAGCCCGGGUAAGUGUAAACAGUCUGCAUGCCGCCGGGCGCCAUGCCUGCAGGUCGACUCUAGAAAACAUG,binding signal,[13],0.34 log2 enrichment (interaction score)
GGCUAGAACUAGUGGAUCCCCCGGCGCCCGGCGGCUCGAGCCCGGGUAAGUGUAAAUCGUCUGCAUGCCGCCGGGCGCCAUGCCUGCAGGUCGACUCUAGAAAACAUG,binding signal,[15],2.31 log2 enrichment (interaction score)
same,binding signal,[16],5.82 log2 enrichment (interaction score)
GGCUAGAACUAGUGGAUCCCCCGGCGCCCGGCGGCUCGAGCCCGGGUAAGUGUAAUUAGUCUGCAUGCCGCCGGGCGCCAUGCCUGCAGGUCGACUCUAGAAAACAUG,binding signal,[17],2.58 log2 enrichment (interaction score)
same,binding signal,[18],2.6 log2 enrichment (interaction score)
same,binding signal,[19],1.41 log2 enrichment (interaction score)
same,binding signal,[20],2.86 log2 enrichment (interaction score)
GGCUAGAACUAGUGGAUCCCCCGGCGCCCGGCGGCUCGAGCCCGGGUAAGUGUGAAUAGUCUGCAUGCCGCCGGGCGCCAUGCCUGCAGGUCGACUCUAGAAAACAUG,binding signal,[6],2.35 log2 enrichment (interaction score)
GGCUAGAACUAGUGGAUCCCCCGGCGCCCGGCGGCUCGAGCCCGGGUAAGUGUAAGUAGUCUGCAUGCCGCCGGGCGCCAUGCCUGCAGGUCGACUCUAGAAAACAUG,binding signal,[3],4.55 log2 enrichment (interaction score)
same,binding signal,[17],2.45 log2 enrichment (interaction score)
same,binding signal,[19],3.77 log2 enrichment (interaction score)

# Reference: article PMC8384837, “Expanding the binding specificity for RNA recognition by a PUF domain”
